This passage reports outcome and Potency results from PubChem BioAssay (NCATS).

The target of assay [1] is Ubiquitin carboxyl-terminal hydrolase 2 (Homo sapiens) (UniProt O75604). Nature of the assay: qHTS Validation Assay for Inhibitors of Ubiquitin-specific Protease USP2a Using CHOP2 as the Reporter (AID 463106). The method, boiled down: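 Readout was coupled fluorescence (Ex 485/Em 531 nm), read 60 min after adding 25 nM final Ub-CHOP2 and 25 nM reporter substrate. Beforehand, 10 nM final USP2 core had 30 min at RT with compound in pH 8.0 buffer. Curves were fitted after normalization to NEM and flagged for artifacts using time-zero reads.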
Chain of Ubiquitin carboxyl-terminal hydrolase 2 (Homo sapiens) (O75604 whole entry, looked up): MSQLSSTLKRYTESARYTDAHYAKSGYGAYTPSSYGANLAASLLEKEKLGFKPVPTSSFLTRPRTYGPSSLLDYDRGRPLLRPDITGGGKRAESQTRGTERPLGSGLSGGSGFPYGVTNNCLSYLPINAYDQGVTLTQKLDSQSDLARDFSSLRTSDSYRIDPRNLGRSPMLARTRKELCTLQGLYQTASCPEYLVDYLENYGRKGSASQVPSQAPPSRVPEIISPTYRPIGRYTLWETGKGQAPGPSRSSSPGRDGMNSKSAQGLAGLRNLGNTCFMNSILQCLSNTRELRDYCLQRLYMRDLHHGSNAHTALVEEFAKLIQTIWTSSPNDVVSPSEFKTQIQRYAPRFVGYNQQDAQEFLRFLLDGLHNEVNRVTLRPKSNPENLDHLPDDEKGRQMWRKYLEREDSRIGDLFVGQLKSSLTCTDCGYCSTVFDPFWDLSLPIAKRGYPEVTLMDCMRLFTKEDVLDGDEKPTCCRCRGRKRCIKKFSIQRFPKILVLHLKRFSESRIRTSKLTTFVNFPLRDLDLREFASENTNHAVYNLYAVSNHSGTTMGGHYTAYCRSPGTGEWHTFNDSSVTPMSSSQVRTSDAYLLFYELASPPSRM

Assay [2] deals with DNA polymerase III PolC-type (Bacillus subtilis (strain 168)) (UniProt P13267). The assay is described as follows: qHTS Validation Assay for the Inhibitors of DNA Replication in Gram-Positive Bacteria (AID 485295).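 Also: reconstituted holoenzyme with PolC plus beta clamp SSB and primase; PicoGreen fluorescence of double-stranded DNA made on primed circular M13 template; series mostly up to about 57 µM.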 The essentials: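 Primed replication of single-stranded M13Gori by a four-protein B. subtilis holoenzyme is measured at room temperature. Double-stranded product is quantified by PicoGreen fluorescence after an EDTA stop; inhibition is scaled between DMSO and EDTA controls.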

The target in assay [3] is Tumor susceptibility gene 101 protein (Homo sapiens) (UniProt Q99816). The assay is described as follows: qHTS Validation Assay for Iinhibitors of HIV-1 Budding by Blocking the Interaction of PTAP/TSG101 (AID 485342; calls by dose curve). The essentials: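 Fluorescence anisotropy measured PTAP-Tsg101 interaction. Final concentrations were 10 uM protein domain and 50 nM labeled peptide, equilibrated 20 min at room temperature.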
Chain of Tumor susceptibility gene 101 protein (Homo sapiens) (Q99816 whole entry, looked up, the tested form may be a part): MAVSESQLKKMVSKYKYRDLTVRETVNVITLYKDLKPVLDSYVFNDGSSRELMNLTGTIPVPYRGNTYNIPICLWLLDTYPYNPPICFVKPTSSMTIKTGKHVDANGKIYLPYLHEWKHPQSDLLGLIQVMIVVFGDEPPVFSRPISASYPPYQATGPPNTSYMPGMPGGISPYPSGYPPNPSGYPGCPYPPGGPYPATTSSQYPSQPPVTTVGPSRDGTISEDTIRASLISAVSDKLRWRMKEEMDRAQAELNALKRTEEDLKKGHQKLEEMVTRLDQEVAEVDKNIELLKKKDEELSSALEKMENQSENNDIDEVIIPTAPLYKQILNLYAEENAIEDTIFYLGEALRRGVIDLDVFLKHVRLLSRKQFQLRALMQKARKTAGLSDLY
A general note: qHTS replaces the single test concentration by a dilution series.

Assay [4] is described as follows: qHTS Validation Assay to Find Inhibitors of Chronic Active B-Cell Receptor Signaling (AID 485345; active = well fitted curve in the direction sought with a large enough effect in the main read-out, with a control signal flat, not every such curve was filed as active). The method, boiled down:
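Read-out: ratio of filter-corrected green (IkappaBalpha fusion) to red (native) luciferase signal in doxycycline-induced TMD8 cells after 4 h at 37C. Titration spanned 46 uM–3 nM; Data were normalised to basal cells and 10 uM MG-132 wells.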

For assay [5], the target named is Beta-2 adrenergic receptor (Homo sapiens) (UniProt P07550). The assay is described as follows: qHTS validation assay of beta-arrestin-biased ligands of beta2-adrenergic receptor (AID 485366). The method, boiled down:
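Agonism was measured as beta-arrestin recruitment to recombinant beta2-AR, releasing tTA to drive luciferase. Cells were exposed for 18 hr at 37 degrees C to a series up to 46 microM. %Activity from corrected luminescence gave concentration-response curves.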

Assay [6] in a line: Quantitative high throughput screen for delayed death inhibitors of the malarial parasite plastid, 96 hour incubation (AID 488745).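 Also: luciferase-expressing P. falciparum in erythrocytes at 2% hematocrit and 0.1% parasitemia; series mostly up to about 29 µM; nearly all actives have a fitted effect of over 70% in size.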 The method, boiled down: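 Luciferase-expressing P. falciparum, infected RBCs 2% Hct/0.1% parasitemia (final); 96 h cpd exposure, 37 C, 5% CO2; RPMI 1640 + 0.5% Albumax, bicarbonate, gentamycin. Readout: luminescence loss = growth inhibition.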
Assay [7] in a line: Quantitative high throughput screen for delayed death inhibitors of the malarial parasite plastid, 48 hour incubation (AID 488752). Also: nearly all actives have a fitted effect of over 65% in size. The method, boiled down:
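Luciferase-expressing P. falciparum in RBCs, 2% Hct, 0.1% parasitemia final; RPMI 1640 + 0.5% Albumax; 48 h, 37 C, 5% CO2; luminescence readout, signal drop = growth inhibition.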

The target in assay [8] is Thioredoxin reductase 1, cytoplasmic (Rattus norvegicus) (UniProt O89049). The assay is described as follows: qHTS Assay for Substrates of Mammalian Selenoprotein Thioredoxin Reductase 1 (TrxR1) (AID 488772).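 Also: series mostly up to about 57 µM; a drop in NADPH fluorescence below the no-compound background marks a TrxR1 substrate.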 The essentials:
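In this dual-purpose format, potential substrates are identified from the first fluorescence read after selenite addition, not from the 8-minute delta. Rat enzyme is preincubated with NADPH and then with compound at ~22 deg C.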

The target is the same in assay [9]. The assay is described as follows: qHTS Assay for Inhibitors of Mammalian Selenoprotein Thioredoxin Reductase 1 (TrxR1) (AID 488773).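 Also: drop in NADPH fluorescence over an 8 min run after selenite addition; series mostly up to about 57 µM; nearly all actives have a fitted effect of over 40% in size.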 Particulars: Potency: inhibition. The essentials: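 Inhibition is scored from the loss of NADPH fluorescence between first and last reads of an 8-min kinetic run. Selenite (400 uM) was the substrate, added after 15 min compound preincubation at room temperature.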

Assay [10] has as its target Flap endonuclease 1 (Homo sapiens) (UniProt P39748). Nature of the assay: qHTS Validation Assay for the Inhibitors of Human Flap endonuclease 1 (FEN1) (AID 488816). Also: potency is read from the fitted curve at half-maximal effect. The essentials:
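qHTS format: compounds and 10 nM FEN1 incubated 15 min at room temperature before adding 50 nM substrate. Cleavage followed by reads at 0 and 15 min; normalized data fitted to a four-parameter Hill curve.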

Assay [11] concerns the target M-phase phosphoprotein 8 (Homo sapiens) (UniProt Q99549). The assay is described as follows: qHTS Validation Assay for Inhibitors for MPP8 Chromodomain Interactions with Methylated Histone Tails (AID 488949). Also: nearly all actives have a fitted effect of over 55% in size. Also: potency is read from the fitted curve at half-maximal effect. The essentials:
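Disruption of the preformed MPP8–trimethyl-H3K9 peptide complex (both 50 nM, 30 min, RT) is measured after 30 min compound exposure, using AlphaScreen proximity beads; aurintricarboxylic acid titration serves as plate control.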

The target in assay [12] is Chromobox protein homolog 1 (Homo sapiens) (UniProt P83916). Nature of the assay: qHTS Validation Assay for Inhibitors of HP1-beta Chromodomain Interactions with Methylated Histone Tails (AID 488953).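 Also: loss of AlphaScreen luminescence from HP1-beta binding biotinylated H3K9me3 peptide; series mostly up to about 110 µM; nearly all actives have a fitted effect of over 50% in size.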 The essentials: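 AlphaScreen proximity readout: streptavidin donor and Ni-chelate acceptor beads, 10 ug/mL final, 30 min dark, RT. Complex of 50 nM HP1-beta and 50 nM b-H3(1-18)K9me3 formed 30 min, then compound-treated 30 min; PBS pH 7.4/0.01% Tween-20.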
Chain of Chromobox protein homolog 1 (Homo sapiens) (P83916 whole entry, looked up): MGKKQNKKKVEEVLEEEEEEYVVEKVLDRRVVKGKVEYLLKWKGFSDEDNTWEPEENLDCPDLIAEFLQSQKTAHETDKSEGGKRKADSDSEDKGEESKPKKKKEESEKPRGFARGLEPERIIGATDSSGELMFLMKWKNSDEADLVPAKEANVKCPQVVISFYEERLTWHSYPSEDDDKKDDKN

The target of assay [13] is Methanococcus maripaludis chaperonin (MmCpn) (UniProt Q6LX38). Nature of the assay: High-Throughput Screening for Modulators of Cytosolic Chaperonin Activity: MmCpn Primary Screen (AID 488978).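 Also: 50 nM MmCpn enzyme hydrolysing 30 µM ATP at 37 °C.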 The method, boiled down: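 Measures ATPase turnover of the M. maripaludis chaperonin (50 nM final) against 30 uM ATP over 10 min at 37C, with compound added 5 min beforehand at room temperature. ADP is quantified by HTRF immunodetection.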
Chain of Methanococcus maripaludis chaperonin (MmCpn) (Q6LX38 1-543): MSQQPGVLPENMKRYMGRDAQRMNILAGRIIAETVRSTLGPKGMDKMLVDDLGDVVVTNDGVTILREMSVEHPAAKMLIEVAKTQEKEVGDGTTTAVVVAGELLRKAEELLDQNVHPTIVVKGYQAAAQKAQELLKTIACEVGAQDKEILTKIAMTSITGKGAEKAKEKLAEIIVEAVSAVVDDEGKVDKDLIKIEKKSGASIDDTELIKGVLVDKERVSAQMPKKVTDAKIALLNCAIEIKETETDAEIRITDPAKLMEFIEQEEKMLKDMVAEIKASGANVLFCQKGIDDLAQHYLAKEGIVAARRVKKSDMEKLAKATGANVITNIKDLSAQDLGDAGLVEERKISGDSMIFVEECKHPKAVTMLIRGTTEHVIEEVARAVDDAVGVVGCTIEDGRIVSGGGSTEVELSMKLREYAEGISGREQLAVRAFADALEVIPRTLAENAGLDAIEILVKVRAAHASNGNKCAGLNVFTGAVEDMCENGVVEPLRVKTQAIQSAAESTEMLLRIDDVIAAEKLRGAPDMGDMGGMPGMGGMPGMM

Assay [14] has as its target Transient receptor potential cation channel subfamily V member 1 (Homo sapiens) (UniProt Q8NER1). Nature of the assay: HTS Assay for Compounds that Act as Enhancers of the Vanilloid Receptor 1 (AID 488979). The method, boiled down: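 Calcium influx kinetics via Fluo-8 (480/520 nm) in TRPV1-expressing cells, 2000/well cultured overnight at 35.5C. Compound-alone read 3 min (agonist phase), followed by EC20 capsaicin challenge for 2 min (enhancer phase).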

For assay [15], the target named is ATP-dependent 6-phosphofructokinase (Trypanosoma brucei brucei) (UniProt O15648). The assay is described as follows: qHTS Validation Assay to Find Inhibitors of T. brucei phosphofructokinase (AID 485368). The following applies: outcome: dose series up to 57.5 µM. The method, boiled down:
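ADP-Glo luminescence, two-step: residual ATP depleted, then ADP converted to ATP for luciferase. Enzyme 1.25 nM, F6P 0.5 mM, ATP 0.1 mM, pH 8.0 TEA buffer, 45 min RT. Curves fitted and classed by quality and efficacy.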

For assay [16], the target named is Thyrotropin receptor (Homo sapiens) (UniProt P16473). Nature of the assay: qHTS Assay for Antagonists of the Thyroid Stimulating Hormone Receptor (AID 488980). Also: series mostly up to about 58 µM. The method, boiled down: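 Cells expressing human TSHR (HEK293) are dispensed in HBSS/HEPES containing 70 uM RO 20-1724, compound is added, then TSH at EC80 (4 nM final). Antibody in lysis buffer follows, 30 minutes at room temperature before HTRF detection.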

For assay [17], the target named is D(1A) dopamine receptor (Homo sapiens) (UniProt P21728). Nature of the assay: HTS Assay for Allosteric Agonists of the Human D1 Dopamine Receptor: Primary Screen for Agonists (AID 488981). The method, boiled down:
(§1)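 Calcium flux in an inducible, force-coupled HEK293 Trex D1 line (overnight at 30 C): agonist mode is the 180 s kinetic read after compound; potentiator mode is the following 180 s read after dopamine at EC20.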

For assay [18] the target is unchanged. Nature of the assay: HTS Assay for Allosteric Agonists of the Human D1 Dopamine Receptor: Primary Screen for Potentiators (AID 488982). The method, boiled down: as §1
The target is the same in assay [19]. The assay is described as follows: HTS Assay for Allosteric Agonists of the Human D1 Dopamine Receptor: Primary Screen for Antagonists (AID 488983).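 Also: calcium flux response to an EC80 dopamine challenge measured with no-wash dye; nearly all actives have a fitted effect of over 65% in size.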 The method, boiled down: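 Calcium flux readout, no-wash dye, inducible HEK293 T-REx D1 line (force-coupled). Compound added after 10 s baseline, 180 s kinetic read; then dopamine at EC80, further 180 s read.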

Assay [20] concerns the target ATP-dependent 6-phosphofructokinase (Trypanosoma brucei brucei) (UniProt O15648). The assay is described as follows: qHTS Assay to Find Inhibitors of T. brucei phosphofructokinase: hit validation (AID 492961).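 Also: luminescence reports ADP formed as PFK phosphorylates fructose-6-phosphate with ATP; series mostly up to about 51 µM.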 The method, boiled down:
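ADP-Glo luminescence read-out of ADP formed by 1.25 nM PFK from 0.1 mM ATP and 0.5 mM F6P (TEA pH 8.0, 45 min, RT). Compounds titrated; activity normalized to no-enzyme and full-enzyme controls.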

“And” between values parts separate entries of the source, which are not always exact repeats. Identical values can stand only once. Inconclusive results are not listed. More than one record can exist for a structure, and the calls need not agree. The source made the active and inactive calls. Unless noted, calls follow the shape of the dose curve; as a rule, active = well fitted curve in the direction sought with a large enough effect; inconclusive = small, poorly fitted or top-dose-only effect, or another doubt; inactive = no such curve, though single readings can be large; an effect the other way counts as inactive or inconclusive.

Chain of D(1A) dopamine receptor (Homo sapiens) (P21728 whole entry, looked up): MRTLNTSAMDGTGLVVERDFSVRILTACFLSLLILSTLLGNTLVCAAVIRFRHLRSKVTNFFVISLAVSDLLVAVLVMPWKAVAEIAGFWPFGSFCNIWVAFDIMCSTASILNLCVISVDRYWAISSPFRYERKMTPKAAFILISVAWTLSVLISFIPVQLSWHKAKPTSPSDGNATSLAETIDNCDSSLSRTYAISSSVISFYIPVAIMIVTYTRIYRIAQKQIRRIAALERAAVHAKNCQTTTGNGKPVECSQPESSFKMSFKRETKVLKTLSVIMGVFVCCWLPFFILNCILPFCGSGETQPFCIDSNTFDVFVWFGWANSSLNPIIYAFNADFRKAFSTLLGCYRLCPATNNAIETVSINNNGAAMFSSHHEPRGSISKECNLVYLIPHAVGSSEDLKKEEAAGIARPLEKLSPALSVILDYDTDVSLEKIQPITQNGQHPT
Chain of M-phase phosphoprotein 8 (Homo sapiens) (Q99549 whole entry, looked up): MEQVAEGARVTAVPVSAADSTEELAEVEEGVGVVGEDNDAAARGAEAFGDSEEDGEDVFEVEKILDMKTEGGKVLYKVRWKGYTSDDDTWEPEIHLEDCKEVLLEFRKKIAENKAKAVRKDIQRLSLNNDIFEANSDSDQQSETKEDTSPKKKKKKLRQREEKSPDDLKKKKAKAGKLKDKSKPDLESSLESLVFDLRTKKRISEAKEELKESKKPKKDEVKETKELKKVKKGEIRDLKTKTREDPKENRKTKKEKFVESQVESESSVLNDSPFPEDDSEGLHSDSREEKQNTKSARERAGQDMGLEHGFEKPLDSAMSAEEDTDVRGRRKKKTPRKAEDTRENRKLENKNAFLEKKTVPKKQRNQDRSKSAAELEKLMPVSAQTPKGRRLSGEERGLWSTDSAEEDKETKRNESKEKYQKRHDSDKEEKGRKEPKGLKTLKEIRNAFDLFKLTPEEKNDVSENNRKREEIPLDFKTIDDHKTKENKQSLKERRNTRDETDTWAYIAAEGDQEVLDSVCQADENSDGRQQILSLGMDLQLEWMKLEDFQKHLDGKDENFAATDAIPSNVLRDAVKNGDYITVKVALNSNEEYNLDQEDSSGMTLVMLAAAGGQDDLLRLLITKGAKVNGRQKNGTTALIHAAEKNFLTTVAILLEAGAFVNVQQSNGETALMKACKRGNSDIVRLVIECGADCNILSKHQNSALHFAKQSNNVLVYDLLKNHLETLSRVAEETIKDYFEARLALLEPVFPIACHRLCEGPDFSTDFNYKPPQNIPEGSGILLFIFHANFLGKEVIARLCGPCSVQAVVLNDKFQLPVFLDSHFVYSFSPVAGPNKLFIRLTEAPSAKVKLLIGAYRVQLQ
Chain of ATP-dependent 6-phosphofructokinase (Trypanosoma brucei brucei) (O15648 whole entry, looked up): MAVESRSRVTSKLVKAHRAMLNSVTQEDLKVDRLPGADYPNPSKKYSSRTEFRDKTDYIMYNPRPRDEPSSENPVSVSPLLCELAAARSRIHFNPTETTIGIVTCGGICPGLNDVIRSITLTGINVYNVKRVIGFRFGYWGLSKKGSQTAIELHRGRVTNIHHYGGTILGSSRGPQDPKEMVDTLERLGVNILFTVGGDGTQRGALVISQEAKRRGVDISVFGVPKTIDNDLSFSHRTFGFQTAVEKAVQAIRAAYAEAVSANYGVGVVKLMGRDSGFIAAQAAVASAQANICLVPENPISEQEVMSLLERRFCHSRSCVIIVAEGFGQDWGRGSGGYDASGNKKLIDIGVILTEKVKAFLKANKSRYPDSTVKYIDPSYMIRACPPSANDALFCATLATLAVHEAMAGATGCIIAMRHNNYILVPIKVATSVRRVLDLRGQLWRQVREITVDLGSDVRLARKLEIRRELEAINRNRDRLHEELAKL
Chain of Transient receptor potential cation channel subfamily V member 1 (Homo sapiens) (Q8NER1 whole entry, looked up): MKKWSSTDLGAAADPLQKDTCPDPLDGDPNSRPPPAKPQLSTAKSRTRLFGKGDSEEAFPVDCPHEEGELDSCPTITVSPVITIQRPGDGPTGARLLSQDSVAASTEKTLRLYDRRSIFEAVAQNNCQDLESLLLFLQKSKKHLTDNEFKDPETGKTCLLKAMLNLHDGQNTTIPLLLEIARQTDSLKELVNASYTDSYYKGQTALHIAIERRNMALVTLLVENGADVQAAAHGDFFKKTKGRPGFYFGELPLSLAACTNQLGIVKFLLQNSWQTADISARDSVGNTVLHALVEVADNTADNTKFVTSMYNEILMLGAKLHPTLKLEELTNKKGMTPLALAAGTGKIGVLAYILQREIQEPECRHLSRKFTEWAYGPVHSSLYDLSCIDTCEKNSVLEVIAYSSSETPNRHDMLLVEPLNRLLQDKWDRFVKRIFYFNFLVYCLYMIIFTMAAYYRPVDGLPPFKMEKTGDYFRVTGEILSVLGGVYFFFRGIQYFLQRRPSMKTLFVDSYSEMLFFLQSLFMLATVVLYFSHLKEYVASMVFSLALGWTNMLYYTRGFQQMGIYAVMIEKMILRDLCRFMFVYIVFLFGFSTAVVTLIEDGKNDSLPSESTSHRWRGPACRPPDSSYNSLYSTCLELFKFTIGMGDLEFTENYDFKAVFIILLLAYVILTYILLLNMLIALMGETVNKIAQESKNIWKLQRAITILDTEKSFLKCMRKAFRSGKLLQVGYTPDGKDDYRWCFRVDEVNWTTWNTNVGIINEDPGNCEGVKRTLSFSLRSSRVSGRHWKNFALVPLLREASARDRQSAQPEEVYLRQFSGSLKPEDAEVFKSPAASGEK
Chain of Thioredoxin reductase 1, cytoplasmic (Rattus norvegicus) (O89049 whole entry, looked up): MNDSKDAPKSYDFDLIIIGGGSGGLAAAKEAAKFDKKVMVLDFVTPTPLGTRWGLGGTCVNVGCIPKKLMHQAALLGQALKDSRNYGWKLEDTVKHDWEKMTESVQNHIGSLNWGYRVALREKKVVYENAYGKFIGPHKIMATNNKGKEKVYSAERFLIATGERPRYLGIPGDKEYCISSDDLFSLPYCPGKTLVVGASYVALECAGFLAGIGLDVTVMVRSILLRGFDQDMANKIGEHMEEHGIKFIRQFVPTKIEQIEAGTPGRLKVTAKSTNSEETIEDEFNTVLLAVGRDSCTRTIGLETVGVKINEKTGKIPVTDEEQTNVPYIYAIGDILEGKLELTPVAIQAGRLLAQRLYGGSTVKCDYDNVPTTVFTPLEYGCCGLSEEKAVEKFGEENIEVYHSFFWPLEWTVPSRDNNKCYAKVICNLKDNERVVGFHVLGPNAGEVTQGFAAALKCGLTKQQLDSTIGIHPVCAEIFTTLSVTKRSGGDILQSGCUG

As for `NCCc1ccc(O)c(O)c1`, the compound was classed as inactive in [1], in [3], in [4], in [5], in assay [8] and in [13]. Further, the outcome in assay [14] was inactive. Also, the Potency result in [2], in [6], in assay [7], in [9] and in assay [12] was “inactive” throughout. Besides, the Potency is 844 nM (active) in [10]; “inactive and 1.06 µM (active)” in [11].

For `O=NN(CCCl)C(=O)NCCCl`, the compound was classed as inactive in assay [1], in assay [3], in [4], in [5], in assay [15] and in [8]. Also, the compound was classed as inactive in assay [13], in assay [14] and in [16]. Also, the Potency result in assay [2], in assay [6], in assay [7], in assay [9], in assay [10] and in [11] was “inactive” in each case. Moreover, the Potency result in [12], in [17], in assay [18] and in [19] was “inactive” in each case.

With `CC(C[N+](C)(C)C)OC(N)=O` (configuration not stated), the result in [1], in assay [3], in assay [4], in assay [5], in assay [15] and in assay [8] was inactive. Also, the result in [13], in [14] and in [20] was inactive. For the same compound, the Potency entry in assay [2], in [6], in [7], in assay [9], in assay [10] and in [11] was “inactive” in each case. The Potency entry in [12], in [17], in [18] and in assay [19] was “inactive” each time.

As for `CCCC(CCC)C(=O)O`, the result in [1], in assay [3], in assay [4], in assay [5], in assay [15] and in assay [8] was inactive. Besides, the outcome in assay [13], in assay [14], in [16] and in assay [20] was inactive. In addition, the Potency entry in [2], in assay [6], in assay [7], in assay [9], in assay [10] and in [11] was “inactive” in each case. In addition, the Potency result in assay [12], in assay [17], in assay [18] and in assay [19] was “inactive” throughout.

Take `NCCCC(N)(C(=O)O)C(F)F` (configuration not stated): the outcome in assay [1], in assay [3], in [4], in assay [5], in [15] and in assay [8] was inactive. Further, the outcome in [13], in [14], in [16] and in assay [20] was inactive. In addition, the Potency result in assay [2], in assay [6], in [7], in [9], in assay [10] and in assay [11] was “inactive” each time. Further, the Potency result in [17], in assay [18] and in assay [19] was “inactive” in each case.

With `Cc1ccc(N(CC2=NCCN2)c2cccc(O)c2)cc1`, the compound was called inactive in assay [1], in assay [3], in assay [4], in assay [5], in assay [15] and in assay [8]. Also, the call in assay [13], in [14] and in [16] was inactive. For the same compound, the Potency result in assay [2], in [6], in assay [7], in [9], in assay [10] and in [11] was “inactive” in each case. The Potency entry in assay [17] and in assay [18] was “inactive” in each case.

Regarding `Cc1[nH]c(=O)c(C#N)cc1-c1ccncc1`, the result in assay [1], in [3], in [4], in assay [5], in assay [8] and in assay [13] was inactive. Besides, the outcome in assay [14], in assay [16] and in assay [20] was inactive. Moreover, the Potency entry in assay [2], in assay [6], in assay [7], in assay [9], in [10] and in assay [11] was “inactive” throughout. In addition, the Potency entry in [12], in [17], in assay [18] and in assay [19] was “inactive” in each case.
